Screening results: PubChem, National Center for Advancing Translational Sciences (NCATS)
Most compounds without a hit are left out; they make up all but 8% or so of the library.
KB-3-1 tox – qHTS assay for MDR1-selective chemotherapeutics: Primary screen using the parental adenocarcinoma cell KB-3-1; AID 1347075, 2019; Potency, µM (doses to about 46.1 µM), hits mostly cytotoxic; KB-3-1 viability, CellTiter-Glo ATP luminescence, 72 h; 1.4% of 400,000 active; note: % is set by controls: 0 for no effect and ±100 for the full control effect; nearly all actives have a fitted effect of over 60% in size
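KB-3-1 parental drug-naive adenocarcinoma cells in DMEM/10% FBS, incubated 72 h at 37 C with pin-transferred compounds across a concentration series. Viability by CellTiter-Glo luminescence; concentration-response curves fitted after normalization.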
HT1080-NT tox – qHTS for induction of synthetic lethality in tumor cells producing 2HG: qHTS for the HT-1080-NT fibrosarcoma cell line; HT-1080-NT fibrosarcoma viability, CellTiter-Glo ATP luminescence, 48 h; Potency, µM (doses to about 46.1 µM), without a hit: top-dose activity, negative = less viability, hits mostly cytotoxic; 1.6% of 360,000 active; AID 686970, 2013;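 note: NT is the 2HG producing partner of a matched IDH1 knockdown line; 0% = DMSO-treated cells and -100% = media-only wells without cells; nearly all actives have a fitted effect of over 55% in size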
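Toxicity toward the 2HG-producing NT line was scored as %Activity, normalised to DMSO and no-cell wells, from CellTiter-Glo luminescence after 48 hours' treatment.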
HT1080 IDH1KD tx – qHTS for induction of synthetic lethality in tumor cells producing 2HG: qHTS for the HT-1080-IDH1KD cell line; HT-1080 IDH1 knockdown viability, ATP luminescence, 48 h; Potency, µM (top dose mostly 46.1 µM), without a hit: at the highest dose activity, negative = toxicity, hits mostly cytotoxic; 2% of 360,000 active;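 note: 0% = DMSO wells and -100% = cell-free medium wells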
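% activity derives from luminescence (CellTiter-Glo), normalised to DMSO and no-cell wells. HT-1080-IDH1KD cells, 750/well, had 48 h compound exposure at 37 °C.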
KB-V1 cytotox – qHTS assay for MDR1-selective chemotherapeutics: Primary screen using the drug-selected MDR subline cells KB-V1; AID 1347076, 2019; 3.4% of 400,000 active; Potency, µM (series often up to 46.1 µM), most hits filed as cytotoxic; KB-V1 MDR cells viability, CellTiter-Glo, 72 h; note: % is set by controls: 0 for no effect and ±100 for the full control effect; nearly all actives have a fitted effect of over 60% in size
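Following 72 h at 37 degrees C with compound, KB-V1 cell viability was read by CellTiter-Glo luminescence, medium being phenol-red-free DMEM plus 10% FBS; concentration-response parameters came from normalized, curve-fitted qHTS data.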
MCF10A rereplic – A quantitative high throughput screen for small molecules that induce DNA re-replication in MCF 10a normal breast cells | MCF 10A DNA re-replication, Hoechst nuclear intensity, 48 h | Potency, µM (series often up to 46.1 µM), inactives show at the top dose activity, positive = re-replication, actives largely listed as activators | 2.9% of 350,000 active; note: % of control where 0% means no effect; nearly all actives have a fitted effect of over 50% in size
SW480 rereplic – A quantitative high throughput screen for small molecules that induce DNA re-replication in SW480 colon adenocarcinoma cells; SW480 DNA re-replication, Hoechst DNA content imaging, 48 h; Potency, µM (doses to about 46.1 µM), inactives show at the top dose re-replication activation, actives largely listed as activators; 1.8% of 340,000 active; AID 624297, 2012; note: % of control where 0% means no effect; nearly all actives have a fitted effect of over 55% in size
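Per well, 250 cells were exposed to pinned compound for 48 hr. Nuclear DNA was visualised with Hoechst (40 min, 37 C) and total object intensity recorded by fluorescence scanning.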
An asterisk follows results filed as active; i = inactive; ? = inconclusive; . = not tested or not shown; ! = a repeat was not active; [ ] = another dose, or the depositor's remark. Calls come from the whole dose curve; as a rule, active = well fitted curve in the direction sought with a large enough effect; inconclusive = small, poorly fitted or top-dose-only effect, or another doubt; inactive = no such curve, though single readings can be large; an effect the other way counts as inactive or inconclusive. Potency is the fitted concentration of half-maximal effect.

SMILES	KB-3-1 tox	HT1080-NT tox	HT1080 IDH1KD tx	KB-V1 cytotox	MCF10A rereplic	SW480 rereplic
CCC1CCCCN1C(=O)CSc1nc(N)c(NC(=O)c2ccco2)c(=O)[nH]1 (configuration not stated)	i	19%	9%	i	-3%	-5%
Cc1cc(NC(=O)CCCC(=O)N(c2ccccc2)C(C(=O)NC2CCCCC2)c2cccs2)no1 (configuration not stated)	i	1%	2%	2.1µM*	-1%	2%
O=C(Cc1ccc(Cl)cc1)N/N=C1\CCCc2ccccc21	i	4%	-4%	?	-1%	-2%
CCC(=NCCc1c(C)[nH]c2ccc(C)cc12)C1=C(O)CC(c2ccccc2)CC1=O (configuration not stated)	0.73µM*	?	1.3µM*	i	?	2.6µM*
NS(=O)(=O)c1ccc(NC(=S)N2CCN(Cc3ccc4c(c3)OCO4)CC2)cc1	i	2%	-5%	i	-1%	-56%
Cc1ccc2nc(N3CCN(Cc4nnnn4C4CCCC4)CC3)c(C#N)cc2c1	i	-13%	-5%	21µM*	?	-6%
COc1cc(CNc2ccc(N3CCN(C(C)=O)CC3)cc2)ccc1OCc1ccccc1	?	-11%	-24%	7.3µM*	9%	2%
O=C(c1ccc(S(=O)(=O)N2CCCC2)cc1)N1CCN(S(=O)(=O)c2cccc(F)c2)CC1	i	13%	22%	i	-4%	-6%
Cc1cccc(N(CC(=O)N2CCCC2)S(=O)(=O)c2ccccc2)c1C	i	-3%	-2%	i	0%	-3%
CC[C@@H]1C(c2ccccc2)=NN(c2ccc(Br)cc2)[C@H]1C(=O)N1CCOC1=O	i	-13%	-18%	i	9.2µM*	12%
Cc1cc(CC(=O)O)n(C)c1C(=O)c1ccc(Cl)cc1	i	0%	-4%	i	30µM*!	-53%
COCCCNC(=S)N1CCN(c2nc(-c3ccc(F)cc3)cs2)CC1	?	?	-17%	i	-2%	?
COc1ccc(CCN(Cc2cccs2)S(=O)(=O)c2ccc(-n3cnnn3)c(OC)c2)cc1OC	i	?	-10%	2.6µM*	-10%	0%
O=C(CCC(=O)N1CCN(c2ccc(Cl)c(Cl)c2)CC1)c1ccccc1	?	?	-5%	i	?	-2%
CCN1/C(=C/c2ccc3cc(C)ccc3[n+]2C)Sc2ccc3sccc3c21	i	16µM*	?	i	?	?
COc1ccc(OC)c(NC(=O)CN2CCC(C(=O)c3ccc(C)cc3)CC2)c1	?	-11%	?	8.2µM*	18µM*	3%
CC(=O)Nc1ccc(N2CCOCC2)c(S(=O)(=O)Nc2ccccc2Cl)c1	i	0%	1%	i	.	.
CCCCCCCCn1c(N2CCN(c3cccc(Cl)c3)CC2)nc2c1c(=O)[nH]c(=O)n2C	i	-4%	0%	13µM*	?	8%
Cc1cc(=O)oc2cc(O)cc(OCc3ccccc3)c12	?	10%	10%	15µM*	21µM*	?
CCN(C1CCS(=O)(=O)C1)S(=O)(=O)c1ccc(OC)c(OC)c1 (configuration not stated)	i	0%	1%	i	-1%	-5%
CN(CC(=O)Nc1c(Cl)cccc1Cl)C(=O)c1cc(-c2cccs2)nn1-c1ccccc1	i	7%	4%	4.1µM*	?	0%
COc1ccc(-n2ccnc(SCC(=O)NCc3ccccc3Cl)c2=O)cc1	i	-2%	0%	i	-12%	-4%
Cc1ccc2cc(CN(Cc3ccc(F)cc3)Cc3nnnn3C3CCCC3)c(=O)[nH]c2c1	i	?	?	?	-1%	1%
C/C(=N\NC(=O)c1ccc(Cl)c(S(=O)(=O)Nc2ccccc2Cl)c1)c1ccncc1	i	2%	0%	23µM*	1%	1%
O=C1C=CC(=O)N1c1ccc(OC(F)F)cc1	?	?	16µM*	?	?	23µM*
SMILES	KB-3-1 tox	HT1080-NT tox	HT1080 IDH1KD tx	KB-V1 cytotox	MCF10A rereplic	SW480 rereplic
N=C(N)SCc1ccc(Cl)c2ccccc12	i	-14%	-9%	23µM*	?	-6%
CC(=O)Nc1ccc(CN2CCc3c([nH]c4ccccc34)C2c2ccccn2)cc1 (configuration not stated)	?	23µM*	18µM*	?	22%	?
Cn1c(SCCCC(=O)c2ccc(F)cc2)nnc1-c1ccncc1	i	3%	5%	i	?	-5%
Cc1ccc(N2C(=O)N(CC(=O)Nc3ccc(C)cc3C)C(=O)C2C)cc1 (configuration not stated)	i	4%	3%	i	6%	-11%
COc1ccc(NS(=O)(=O)c2ccc(OC)c(OC)c2)cc1OC	i	2%	1%	21µM*	-1%	-6%
C=CCNc1nc(-c2cccs2)c(CC(=O)O)s1	i	-13%	-3%	i	24%	-6%
N#Cc1cccc(Cn2cc(C(F)(F)F)ccc2=O)c1	i	1%	4%	i	1%	-3%
COc1cc(C(=O)OCC(=O)N2c3ccccc3NC(=O)C2(C)C)ccc1OCC(C)C	i	-2%	-14%	21µM*	?	7%
COc1cc(NC(=O)c2noc3c2CCC3)c(OC)cc1Cl	i	7%	-7%	i	-1%	-3%
COC(=O)Nc1ccc(S(=O)(=O)N2CCN(C)CC2)cc1	i	17%	15%	i	-6%	-3%
O=C(O)c1ccccc1Nc1ccccc1C(=O)O	i	-9%[9.24 µM]	-13%	i	-3%	12%
CSc1nc2[nH]c(=O)n(O)c(=O)c2n1Cc1ccccc1	?	?	?	i	?	2.3µM*
Cn1c(-c2c(N)n(-c3ccccc3)c3nc4ccccc4nc23)nc2ccccc21	i	-13%	-17%	?	8.2µM*	15µM*
Oc1cccnc1SCc1ccccc1	i	1%	1%	i	-2%	-2%
